FBPA coupling cs: inhibits coupling enzyme system, counter-screen for aldolase hits | coupling enzyme system counterscreen, AmpLite Red fluorescence | activity change, negative = inhibition, % at 58.2 µM, hits read low | 290,000 tested, 0.67% active | AID 2472; in the data active = activity change below about -30%
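Activity here indicates interference with the coupling reaction, not aldolase inhibition. Compounds at 57.5 uM final met coupling enzymes for 10 min at RT; substrate and AmpLite Red detection followed, with a 525/598 nm fluorescence read after 20 min.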
Tau fibril ThT: inhibitors of human tau fibril formation, thioflavin T binding. P10636. recombinant tau K18 P301L, heparin-induced fibrillization, ThT fluorescence. Potency, µM (top dose mostly 57.4 µM), most hits filed as inhibitors. 270,000 tested, 2.1% active; also: nearly all actives have a fitted effect of over 55% in size
Target sequence (P10636 561-689 P618L limits assumed): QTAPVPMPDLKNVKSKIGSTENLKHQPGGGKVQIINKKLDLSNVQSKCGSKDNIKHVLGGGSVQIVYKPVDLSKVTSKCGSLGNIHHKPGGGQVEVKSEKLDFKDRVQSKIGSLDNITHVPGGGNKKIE
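Heparin-induced fibrillization of the P301L-mutant K18 repeat-domain fragment of human tau was followed by ThT binding in quantitative high-throughput format.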
Tau FP inhib: tau fibrillization inhibition (FP); P10636; K18 P301L tau heparin fibrillization, Alexa594 FP, 6 h; Potency, µM (series often up to 57.7 µM), most hits filed as inhibitors; 280,000 tested, 0.39% active; AID 1468; also: nearly all actives have a fitted effect of over 55% in size
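Human tau K18 […] P301L fragment, 15 uM unlabeled plus 0.24 uM Alexa 594-labeled tau (final), with compound and 20 uM heparin in 100 mM sodium acetate pH 7; 6 hr at 37 C, then Alexa 594 FP read.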
Tau fluor cs: counter-screen for tau fibril formation inhibitors; AID 1463; tau K18 P301L (four-repeat tau fragment) Alexa594 fluorescence, heparin fibrillization; 280,000 tested, 0.93% active; Potency, µM (highest dose often 57.7 µM); also: nearly all actives have a fitted effect of over 55% in size
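Human K18 P301L tau (15 uM unlabeled plus 0.24 uM Alexa 594-labeled, final) in 100 mM sodium acetate pH 7 was mixed with compound and 20 uM heparin and incubated 6 hr at 37 C.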
Large screens that a line does not name were inactive; [ ] = another dose, or the depositor's remark. This is a sample that favours compounds with a hit; in the whole collection about 2.7% have one here. Unless noted, calls follow the shape of the dose curve; as a rule, active = well fitted curve in the direction sought with a large enough effect; inconclusive = small, poorly fitted or top-dose-only effect, or another doubt; inactive = no such curve, though single readings can be large; an effect the other way counts as inactive or inconclusive.

CCN(CC)CCn1c(=N)n(CC(O)COc2ccccc2C)c2ccccc21 (configuration not stated)	none (no result: FBPA coupling cs)
CN(C)CCCn1c(SCC(=O)Nc2nc(-c3cccc(Br)c3)cs2)nc2ccccc2c1=O	Tau fibril ThT inconclusive
O=C(Nc1nc2ccc(S(=O)(=O)N3CCCC3)cc2s1)c1cccc(F)c1	none (no result: FBPA coupling cs)
COc1ccccc1-c1cn[nH]c1-c1ccc(O)cc1O	none (no result: Tau fibril ThT, Tau FP inhib, Tau fluor cs)
Cc1ccc(C)c(NC(=O)N(C)CCc2c(C)nn(C)c2C)c1	none (no result: FBPA coupling cs)
CCOC(=O)/C(=N/Nc1ccccc1)c1csc(Nc2ccccc2)n1	Tau fibril ThT inconclusive, Tau FP inhib inconclusive, Tau fluor cs 7.08µM[quencher]
Cc1ccccc1OCCNc1cc(N2CC(C)NC(C)C2)ccc1[N+](=O)[O-] (configuration not stated)	Tau fibril ThT 18µM, Tau FP inhib inconclusive, Tau fluor cs inconclusive
COc1cccc(-c2ccc3c(N)c(C(=O)NCc4ccc(Cl)cc4)sc3n2)c1	Tau fibril ThT inconclusive, Tau fluor cs 4.5µM[quencher] (no result: FBPA coupling cs)
COc1cccc(CNC(=O)CCn2nc(C)c3c(C)n(-c4ccccc4)nc3c2=O)c1	none (no result: FBPA coupling cs)
CCn1c2ccccc2c2cc(NC(=O)Cc3ccc(S(=O)(=O)N4CCOCC4)s3)ccc21	Tau fibril ThT inconclusive, Tau fluor cs 7.9µM[quencher]
Cc1cc(/C=C2\C(=N)N3N=C(c4ccco4)SC3=NC2=O)c(C)n1Cc1ccccc1	Tau fibril ThT 13µM, Tau fluor cs inconclusive
CCc1ccc(/C=C2\CN(CC)Cc3c2nc2ccccc2c3C(=O)O)cc1	FBPA coupling cs -34, Tau fibril ThT 25µM, Tau FP inhib inconclusive
CCC(=O)N1CCN(c2ccc(NC(=S)NC(=O)c3ccc(OC)c([N+](=O)[O-])c3)cc2)CC1	Tau fibril ThT 2.5µM, Tau FP inhib inconclusive, Tau fluor cs inconclusive
CN(C)c1nc(-c2cccc(NS(C)(=O)=O)c2)nc2ccccc12	none (no result: Tau fibril ThT, Tau FP inhib, Tau fluor cs)
Nc1nn(-c2ccccc2)c(N)c1N=Nc1ccc2c(c1)OCO2	Tau fibril ThT 1.8µM, Tau fluor cs inconclusive
CCCOc1ccc(-c2cc(C(F)(F)F)c(C#N)c(SCCC(=O)O)n2)cc1	none (no result: FBPA coupling cs)
COc1cc(/C=C/C(=O)c2ccc(NS(=O)(=O)c3ccc(C)cc3)cc2)cc(OC)c1O	Tau fibril ThT 11µM, Tau fluor cs 14µM[quencher]
C(=N\Nc1ccccc1)/c1ccc(N2CCOCC2)cc1	Tau fibril ThT 35µM, Tau fluor cs inconclusive
N=C1/C(=C\c2coc3ccc(O)cc3c2=O)C(=O)N=C2SC=CN12	Tau fibril ThT 12.6µM, Tau fluor cs inconclusive
C(=N\Nc1ccccn1)/c1c[nH]c2ccccc12	Tau fibril ThT 7.1µM, Tau fluor cs 14µM[quencher]
CC1=C(C#N)c2nc(N)c(C#N)c(C)c2/C1=C\c1ccc(OCC(=O)O)c(Cl)c1	Tau fibril ThT 16µM, Tau FP inhib inconclusive, Tau fluor cs inconclusive
COc1ccc(-n2ccn(Cc3ccccc3C)c(=O)c2=O)cc1	Tau fibril ThT inconclusive (no result: FBPA coupling cs)
Cc1cccc(C(=O)Nc2nnc(S(=O)(=O)N3CCOCC3)s2)c1	Tau fibril ThT 3.5µM
CN(C)c1ncnc2ccc(-c3ccccc3C(F)(F)F)cc12	none (no result: Tau fibril ThT, Tau FP inhib, Tau fluor cs)
CCOc1cc(CNc2ccc(O)cc2)cc(Br)c1OCc1ccccc1	Tau fibril ThT inconclusive, Tau fluor cs 8.9µM[quencher] (no result: FBPA coupling cs)
c1ccc2sc(Nc3nc4cc5c(cc4s3)OCO5)nc2c1	none
Fc1ccc2nc(Nc3nc4cc5c(cc4s3)OCCO5)sc2c1	Tau fibril ThT 10µM, Tau fluor cs 14µM[quencher]
Oc1cc2c(cc1O)[C@H]1c3ccc(O)c(O)c3OC[C@@]1(O)C2	Tau fibril ThT 18µM, Tau FP inhib inconclusive, Tau fluor cs inconclusive
CCN(CC)S(=O)(=O)c1ccc(NC(=O)[C@H](CSCc2ccccc2)N2Cc3ccccc3C2=O)cc1	none (no result: FBPA coupling cs)
S=C(NCc1ccc2[nH]c3c(c2c1)CCCC3)Nc1ccccc1	Tau fibril ThT inconclusive, Tau fluor cs 13µM[quencher]
CCCSc1ncc(Cl)c(C(=O)Nc2sc3c(c2C(=O)NCC)CCCC3)n1	none (no result: FBPA coupling cs)
O=C1Nc2cc(Cl)cnc2N2CCCC12 (configuration not stated)	Tau fibril ThT 14µM, Tau FP inhib inconclusive, Tau fluor cs inconclusive
Cc1ccc(NC(=S)Nc2cccnc2)c(S(=O)(=O)N2CCCCC2)c1	Tau FP inhib 32µM, Tau fluor cs inconclusive
COc1cc2c(cc1OC)C1(O)C(=O)c3ccc(O)c(C(=O)O)c3OC1CO2 (configuration not stated)	none
O=C(Nc1ccc(Cl)cc1)c1cc2c(cc1O)[nH]c1ccccc12	Tau fibril ThT inconclusive, Tau fluor cs 4µM[quencher]
Cc1ccccc1CN1C(=O)c2ccccc2S(=O)c2ccc(C(=O)NC3CCC(C)CC3)cc21 (configuration not stated)	none (no result: FBPA coupling cs)
CC1CCc2onc(C(=O)N3CCN(c4cccc(C(F)(F)F)c4)CC3)c2C1 (configuration not stated)	Tau fibril ThT inconclusive (no result: FBPA coupling cs)
CCOC(=O)c1sc(NC(=O)Nc2ccc(Cl)cc2)cc1C	Tau FP inhib inconclusive, Tau fluor cs 3.16µM[quencher]
Cn1c(=O)c2c(nc(N/N=C/c3ccncc3)n2Cc2ccccc2)n(C)c1=O	none
CCc1ccccc1N1CSC2=C(C#N)C(c3ccccc3F)CC(=O)N2C1 (configuration not stated)	Tau fibril ThT 28µM, Tau FP inhib inconclusive
COC(=O)CCC(=O)OC1(C)C(=O)C2=CN(C3CCCC3)C(c3ccc(OC)cc3)=CC2=C(Br)C1=O (configuration not stated)	FBPA coupling cs -41, Tau fibril ThT 16µM, Tau FP inhib inconclusive
CC(C)c1ccc(/C=N/N2CCN(c3ccccn3)CC2)cc1	Tau fibril ThT 12.6µM, Tau fluor cs inconclusive
O=C(NCCc1c[nH]c2ccccc12)c1cc2sccc2n1Cc1ccccc1	Tau fluor cs 8.9µM[quencher]
COc1cc(/C=C/C(=O)OCC(=O)Nc2cc(S(=O)(=O)N3CCCCC3)ccc2C)ccc1O	Tau fluor cs inconclusive
COc1ccc(NC(=O)CSc2nc3c(oc4ccccc43)c(=O)n2Cc2ccco2)cc1Cl	none (no result: FBPA coupling cs)
O=CN/N=C/c1c(O)ccc2ccccc12	none
COc1ccc(C2CC(=O)N3CN(C4CCCCC4)CSC3=C2C#N)c(OC)c1 (configuration not stated)	Tau fibril ThT 25µM, Tau FP inhib inconclusive (no result: FBPA coupling cs)
CCOC(=O)c1cc2c(=O)n3ccccc3nc2n(Cc2ccco2)c1=NC(=O)c1c(F)cccc1Cl	none (no result: FBPA coupling cs)
Cc1cc(C)c(C#N)c(N2CCN(Cc3ccccc3)CC2)n1	none
O=C(Nc1cccc(Cl)c1)N1CCC(CN2CCOCC2)CC1	none (no result: FBPA coupling cs)
Cn1ncc2c(Nc3ccc(O)cc3)nc(Cl)nc21	none
COc1ccc(NC(=O)C(c2ccccn2)N(C(C)=O)c2ccc(C)cc2)cc1 (configuration not stated)	none

Source: PubChem BioAssay
